Screening results as filed in PubChem.
This is one part of a sample in which hits are shown more often than they occur.
Pf Dd2 inh: qHTS Primary assay for Inhibitors of Plasmodium falciparum Dd2 growth in vitro | P. falciparum Dd2 growth, SYBR Green, 72 h | Potency, µM (highest dose often 28.9 µM), inactives show at the highest dose activity, negative = inhibition, hits mostly inhibitors | hit rate 4.3% among 120,000 | AID 1347417, 2020; active means well fitted inhibition curve with a large enough effect;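 further: plate controls were DMSO vehicle for no effect and reference drug for full effect; nearly all actives have a fitted effect of over 65% in size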
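Readout: SYBR Green fluorescence, 485 nm excitation, 535 nm emission, after ~16 h lysis at 37C. Before that, Dd2-infected red cells (2.5% hematocrit) grew 72 h with compound, 29 uM top final concentration.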
An asterisk follows results filed as active; i = inactive; [ ] = dose if it differs, or a comment. Potency means the concentration at half of the fitted maximal effect.

SMILES	Pf Dd2 inh
CCc1cn(C[C@H](NC(=O)Cc2ccccc2)C(=O)O)c(=O)[nH]c1=O	16%[44.1 µM]
Cc1cccc(Oc2coc3cc(OCC(=O)NC4CCCCC4)ccc3c2=O)c1	10µM*
Cc1cc(C)cc(N2C(=O)CSC23C(=O)N(CC(=O)Nc2ccc(F)cc2F)c2ccccc23)c1 (stereo unspecified)	10µM*
OC1CC(c2cc(NCCOCc3ccc(Cl)cc3)ncn2)C1 (stereo unspecified)	-18%
O=C(NC[C@H]1Cn2c(-c3ccc4c(c3)OCCO4)cnc2CO1)C1CC1	-8%[44.1 µM]
CCOC(=O)c1cnn(-c2ccc(OC)cc2)c1C1CCN(C(=O)OC(C)(C)C)CC1	7.9µM*
COC[C@@]12CC[C@@H](N3CCOCC3)C[C@H]1CCN(c1nccc(NC(C)C)n1)C2	i
O=C(Cc1ccccc1)NC[C@H]1Cn2c(-c3ccc4c(c3)OCO4)cnc2CO1	i
O=C(O)C1=NOC2CN(Cc3ccc(F)c(F)c3F)CC12 (stereo unspecified)	10%[44.1 µM]
CSc1ccc(CCNC(=O)c2ccc3c(Cl)c4c(nc3c2)CCCC4)cc1	-16%
CN1C(=O)CO[C@H]2CN(C(=O)c3ccccn3)C[C@H]21	-18%[44.1 µM]
CCN1CC(c2ccccc2)CC2(CCN(C(=O)c3ccc(C)nc3)CC2)C1 (stereo unspecified)	-30%
NC(=O)NCC(=O)N1CCC2(CCCN(CCCc3ccccc3)C2)C1 (stereo unspecified)	6%
CCC(O)CNc1ccc(-c2nc(COC)no2)cn1 (stereo unspecified)	1%
COc1ccc(CNC(=O)c2cc(-c3ccc(OC)cc3)nc3n[nH]c(-c4cccc([N+](=O)[O-])c4)c23)cc1	-9%
Cc1ccc(NC(=O)N2CC(c3nnc(-c4ccncc4)o3)C3(CCOCC3)C2)cc1 (stereo unspecified)	-1%
CN1CCN(c2nc3c(c(=O)[nH]2)CCN(Cc2ccc(Br)s2)CC3)CC1	19%[5.79 µM]
O=C(NCCCn1ccnc1)c1nc(-c2ccccc2)cc2[nH]ccc12	11µM*
CCn1cc(CN2CCC3(CC2)CN(C)CC3COC)cn1 (stereo unspecified)	-5%
CC(C)CCN1CCC(O)(c2csc(CN3CC[C@@H](O)C3)n2)CC1	-16%[44.1 µM]
O=C(N[C@H]1CCOC[C@H]1C1CCOCC1)c1cc(=O)[nH]c2ccc(F)cc12	2%
O=C(Nc1ccc(-c2cc(C(F)(F)F)nn2-c2ccccc2)cc1)c1cccc(F)c1	11µM*
COc1ccc(NC(=O)N2C[C@@H](F)C[C@H]2C(=O)N2CCCCC2)c(OC)c1	50%
CCOC(=O)C1(C/C=C/c2ccccc2)CCCNC1 (stereo unspecified)	4µM*
COCCCNc1ccc2nnc(-c3ccc(F)cn3)n2n1	-1%[44.1 µM]
SMILES	Pf Dd2 inh
Cc1noc(C)c1S(=O)(=O)N1CCC(N2CC(OCC3CC3)C23CCCCC3)CC1 (stereo unspecified)	-13%
CCc1ccc(Oc2c(C(F)(F)F)oc3c(CN4CCC(C)CC4)c(O)ccc3c2=O)cc1	0.32µM*
Cn1ccnc1-c1ccc(N2CCCC(CO)(Cc3cccc(Cl)c3)C2)nn1 (stereo unspecified)	5µM*
CC(C)(Oc1nn(CCN2CCOCC2)c2ccccc12)C(=O)NCc1ccncc1	i
O=C(Nc1cccc(C(F)(F)F)c1)N[C@H]1CO[C@H]2[C@@H]1OC[C@H]2OC(=O)Nc1ccccc1	-27%
O=C(CCc1nc(C2CCCN2C(=O)c2ccccc2)no1)Nc1ccc(F)cc1F (stereo unspecified)	0%
CC(C)c1nnc(C2CN(C(=O)c3cccs3)CC23CCOCC3)o1 (stereo unspecified)	-11%
COc1ccc(CC(=O)NC2CCN(c3cc(-c4ccc(Cl)cc4)[nH]n3)C2)cc1OC (stereo unspecified)	7.9µM*
COc1cc2c(cc1OC)C(CNC(=O)c1cccc(F)c1)N(C(=O)Nc1ccc(C)cc1)CC2 (stereo unspecified)	i
CN(C(=O)c1cc(COc2ccc3c(c2)OCO3)[nH]n1)C1CCOC1 (stereo unspecified)	-11%
CN(C)c1ccc(CN2Cc3[nH]cnc3C[C@H]2C(=O)N2CCC(Cc3ccccc3)CC2)cc1	i
COc1ccc(NC(=O)C2CC(=O)N(c3n[nH]c4cccc(F)c34)C2)cc1 (stereo unspecified)	3%
O=C1Cc2c(-c3ccccc3Cl)n[nH]c2CN1Cc1ccccn1	8%[44.1 µM]
CCc1cc(=O)n(CC(=O)Nc2cccc(Cl)c2C)c(N2CCOCC2)n1	-25%
Cc1ccc(C2Cn3nnc(C(=O)N4CCC(C(=O)NCc5cc(F)ccc5F)CC4)c3CO2)cc1 (stereo unspecified)	17%
CNC(=O)c1cc(-c2cccc(OC)c2OC)cc2c1OCCN2Cc1cccnc1	13µM*
COc1ccc(CC(=O)NC2CCCN(c3cc(-c4ccc(F)cc4)[nH]n3)C2)cc1OC (stereo unspecified)	i
CCOc1cccc(CNCCCSc2nnnn2C)c1	-4%
C=CCc1ccccc1OCCN(C)Cc1ccc(S(C)(=O)=O)cc1	-14%
Cc1noc(C)c1-c1cc2cc(CO)oc2c(NCc2cccc(F)c2)n1	i
Cc1nc(C(C)C)sc1C(=O)N1CCC(=O)N(CC2CC2)C(C(C)C)C1 (stereo unspecified)	-15%
CCN1c2cc(C(=O)Nc3ccc(C(N)=O)cc3)ccc2C(=O)N2CCCCC21 (stereo unspecified)	i
CC(C)CN1C(=O)c2cccn2CC1CNC(=O)CC1CCCC1 (stereo unspecified)	-12%
Cc1cc(C(=O)N2CCn3nc(C(O)CO)cc3C2)c2c(C)noc2n1 (stereo unspecified)	-17%
CCc1ccc(N2CC(c3noc(Cc4ccccc4F)n3)CC2=O)cc1 (stereo unspecified)	-6%
SMILES	Pf Dd2 inh
N#Cc1cccc(CN2CC(CNC(=O)C3CCOCC3)C3(C2)CN(c2ccccc2)C3)c1 (stereo unspecified)	i
O=C(c1cc(-c2cccs2)[nH]n1)N1CCc2c(nc(-c3ccccc3)[nH]c2=O)C1	-4%
COc1cccc(C(=O)N2CCC(N3C[C@H](O)C[C@H]3C(=O)N3CCc4ccccc4C3)CC2)c1	1.4µM*
N#C/C(=C/c1ccc(Cl)cc1Cl)c1nc2ccccc2c(=O)[nH]1	26%
Cn1ccnc1CN1C(=O)CO[C@H]2CN(C(=O)c3cnccn3)C[C@H]21	27%[44.1 µM]
C=CCO[C@@H]1CCN2C(=O)[C@@H]3C[C@@H](OCC4CC4)CN3C(=O)[C@@H]2C1	-3%[44.1 µM]
Cn1ncc(N2CCC(CNC(=O)c3ccccc3-n3cncn3)C2)cc1=O (stereo unspecified)	4%
Cc1ccc(C(N)=O)cc1-c1cc(NCc2cccnc2)nc2[nH]ccc12	-15%
Cc1c(C(=O)N2CCCCC2)c(S(=O)(=O)NCc2ccc(N(C)C)cc2)c(C)n1C	-17%
CC(C)OCCCN1C(=O)c2[nH]nc(-c3ccccc3O)c2C1c1cccc(OCc2ccccc2)c1 (stereo unspecified)	5.6µM*
CSc1ccc(CCNc2ncnc3onc(C)c23)cc1	8.9µM*
O=C(NCc1ccc(N2CCOCC2)cc1)c1cc[nH]c1C1CCCNC1 (stereo unspecified)	-3%
O=C([C@H]1C[C@H](Oc2ccccc2)CN1C(=O)NCc1ccccc1)N1CCOCC1	-2%
CN(Cc1ccccc1)C(=O)C[C@@H]1CCNC[C@@H]1Cc1cc(CSc2ccccc2)on1	10µM*
CCOc1ccc(N2CC(c3nc(-c4cc(OC)c(OC)c(OC)c4)no3)CC2=O)cc1 (stereo unspecified)	36%
CCN(CC)[C@H]1[C@@H]2OC[C@@H](O2)[C@@H](NCc2ccc(OC(F)(F)F)cc2)[C@@H]1O	i
COc1ccc2[nH]c(C(=O)N3CCC4(CC3)CC(O)CCO4)cc2c1 (stereo unspecified)	11µM*
